According to PubChem BioAssay (Tox21):
Where “and” joins values, the source holds several entries; their conditions need not be identical. Equal values may be shown once. Results filed as inconclusive are left out. Where a call stands in place of a potency, no number is given. A number with no mark means an inactive call. Calls of active or inactive are those of the source. Calls follow the shape of the dose curve; as a rule, active = well fitted curve in the direction sought with a large enough effect in the repeat runs; inconclusive = weak or mixed curves; inactive = no such curve, though single readings can be large; an effect the other way counts as inactive or inconclusive.

Tests used:
[1] = target: Nuclear receptor subfamily 1 group I member 2 (Rattus norvegicus) (UniProt Q9R1A7); test: Rat pregnane X receptor (rPXR) activation by small molecules, qHTS assay (AID 1346983); settings: rPXR luciferase reporter cells, One-Glo luminescence, 24 h; max activation: stronger effect = higher value; also: nearly all actives have a fitted effect of over 20% in size
Summary of the method: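 Luminescent readout (One-Glo luciferase, 30 min room temperature) followed 24 hr compound treatment at 37 C of rPXR cells plated 2,000 per well and preincubated 5hr; qHTS format with compounds delivered in DMSO.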

[2] = target: Nuclear receptor subfamily 1 group I member 2 (Homo sapiens) (UniProt O75469); test: CYP3A4 induction through human pregnane X receptor (PXR) by small molecules, qHTS assay (AID 1346984); settings: DPX-2 HepG2 PXR, CYP3A4-luciferin luminescence, 24 h; series mostly up to 46.1 µM; also: nearly all actives have a fitted effect of over 40% in size; also: potency is read from the fitted curve at half-maximal effect
Summary of the method: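 Induction measured in HepG2-based DPX-2 cells co-expressing human PXR and a CYP3A4 promoter-driven luciferase. After a 24-hour compound exposure, cells received CYP3A4 luciferin substrate at 3uM final for 3 hours, and light output was then recorded.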

[3] = target: Nuclear receptor subfamily 1 group I member 2 (Homo sapiens) (UniProt O75469); test: Human pregnane X receptor (PXR) activation by small molecules, qHTS assay (AID 1346985); settings: DPX-2 HepG2 CYP3A4-luciferase, 24 h; series mostly up to 38.3 µM; also: nearly all actives have a fitted effect of over 40% in size; also: potency is read from the fitted curve at half-maximal effect
Summary of the method: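 DPX-2 cells (HepG2 co-transfected with a PXR response element and a CYP3A4-promoter luciferase construct) were seeded at 2,000 per well, rested 5 hr at 37C, then exposed to DMSO-dissolved compounds for 24 hr. Activation was read as luciferase luminescence.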

[4] = target: Voltage-gated inwardly rectifying potassium channel KCNH2 (Homo sapiens) (UniProt Q12809); test: Human Ether-a-go-go-Related Gene (hERG) channel small molecule antagonists: fluorescence cell-based qHTS assay (AID 1671200); settings: hERG-U2OS cells, FluxOR thallium flux fluorescence; series mostly up to 76.8 µM; also: nearly all actives have a fitted effect of over 50% in size; also: potency is read from the fitted curve at half-maximal effect
Summary of the method: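 hERG-U2OS cells plated overnight at 37 C, loaded with FluxOR II dye 1 h at RT in dark; after 10 min, thallium stimulus added. Fluorescence (480/540 nm) read kinetically for 2 min at 1 s intervals.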

[5] = target: Cytochrome P450 2C19 (Homo sapiens) (UniProt P33261); test: Cytochrome P450 Family 2 Subfamily C Member 19 (CYP2C19) small molecule antagonists: luciferase reporter qHTS assay (AID 1671197); settings: P450-Glo CYP2C19 enzyme, luciferin luminescence, 1 h; series mostly up to 115 µM; also: potency is read from the fitted curve at half-maximal effect; nearly all actives have a fitted effect of over 65% in size
Summary of the method: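 Relative luminescence units recorded 20 min after the detection reagent stopped a 1 h, 37C CYP2C19 reaction on proluciferin substrate, which was started by NADPH regeneration following 10 min room-temperature compound preincubation; ketoconazole positive control.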

[6] = target: Cytochrome P450 2C9 (Homo sapiens) (UniProt P11712); test: Cytochrome P450 Family 2 Subfamily C Member 9 (CYP2C9) small molecule antagonists: luciferase reporter qHTS assay (AID 1671198); settings: P450-Glo CYP2C9 enzyme assay, luciferin luminescence; series mostly up to 115 µM; also: potency is read from the fitted curve at half-maximal effect; nearly all actives have a fitted effect of over 50% in size
Summary of the method: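 Enzyme-substrate mix preincubated with compound 10 min at room temperature; reaction started with NADPH regeneration solution, 1 h 37C. Luminescent luciferin product read after 20 min detection reagent.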

[7] = target: Cytochrome P450 1A2 (Homo sapiens) (UniProt P05177); test: Cytochrome P450 Family 1 Subfamily A Member 2 (CYP1A2) small molecule antagonists: luciferase reporter qHTS assay (AID 1671199); settings: P450-Glo CYP1A2 enzyme, luciferin luminescence, 1 h; series mostly up to 115 µM; also: potency is read from the fitted curve at half-maximal effect; nearly all actives have a fitted effect of over 50% in size
Summary of the method: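 Steps: enzyme-substrate mix dispensed; test compounds and furafylline control pinned in; 10 min room temperature; NADPH regeneration solution added, 1 h; reaction stopped with luciferin detection reagent; luminescence read after 20 min.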

[8] = target: Cytochrome P450 3A4 (Homo sapiens) (UniProt P08684); test: Cytochrome P450 Family 3 Subfamily A Member 4 (CYP3A4) small molecule antagonists: luciferase reporter qHTS assay (AID 1671201); settings: P450-Glo CYP3A4 enzyme, luciferin luminescence, 1 h; series mostly up to 115 µM; also: potency is read from the fitted curve at half-maximal effect; nearly all actives have a fitted effect of over 50% in size
Summary of the method: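 P450-Glo CYP3A4 luminescent assay: compounds preincubated 10 min at room temperature with enzyme and proluciferin substrate, NADPH regeneration added, 1 h room-temperature reaction, stopped with luciferin detection reagent; luminescence read after 20 min. Ketoconazole positive control.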

Sequence of Nuclear receptor subfamily 1 group I member 2 (Rattus norvegicus) (Q9R1A7 whole entry, looked up): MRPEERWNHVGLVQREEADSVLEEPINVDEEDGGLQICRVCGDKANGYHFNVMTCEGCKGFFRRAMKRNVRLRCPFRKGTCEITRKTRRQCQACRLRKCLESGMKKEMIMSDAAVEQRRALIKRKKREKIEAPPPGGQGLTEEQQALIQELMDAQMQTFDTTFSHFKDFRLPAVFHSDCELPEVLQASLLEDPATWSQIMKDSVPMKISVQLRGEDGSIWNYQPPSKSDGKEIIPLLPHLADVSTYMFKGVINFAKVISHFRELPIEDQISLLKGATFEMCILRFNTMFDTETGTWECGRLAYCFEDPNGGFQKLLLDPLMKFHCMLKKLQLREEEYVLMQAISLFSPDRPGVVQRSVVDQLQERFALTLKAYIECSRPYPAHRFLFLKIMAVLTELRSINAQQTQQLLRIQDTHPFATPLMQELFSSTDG
Sequence of Voltage-gated inwardly rectifying potassium channel KCNH2 (Homo sapiens) (Q12809 whole entry, looked up): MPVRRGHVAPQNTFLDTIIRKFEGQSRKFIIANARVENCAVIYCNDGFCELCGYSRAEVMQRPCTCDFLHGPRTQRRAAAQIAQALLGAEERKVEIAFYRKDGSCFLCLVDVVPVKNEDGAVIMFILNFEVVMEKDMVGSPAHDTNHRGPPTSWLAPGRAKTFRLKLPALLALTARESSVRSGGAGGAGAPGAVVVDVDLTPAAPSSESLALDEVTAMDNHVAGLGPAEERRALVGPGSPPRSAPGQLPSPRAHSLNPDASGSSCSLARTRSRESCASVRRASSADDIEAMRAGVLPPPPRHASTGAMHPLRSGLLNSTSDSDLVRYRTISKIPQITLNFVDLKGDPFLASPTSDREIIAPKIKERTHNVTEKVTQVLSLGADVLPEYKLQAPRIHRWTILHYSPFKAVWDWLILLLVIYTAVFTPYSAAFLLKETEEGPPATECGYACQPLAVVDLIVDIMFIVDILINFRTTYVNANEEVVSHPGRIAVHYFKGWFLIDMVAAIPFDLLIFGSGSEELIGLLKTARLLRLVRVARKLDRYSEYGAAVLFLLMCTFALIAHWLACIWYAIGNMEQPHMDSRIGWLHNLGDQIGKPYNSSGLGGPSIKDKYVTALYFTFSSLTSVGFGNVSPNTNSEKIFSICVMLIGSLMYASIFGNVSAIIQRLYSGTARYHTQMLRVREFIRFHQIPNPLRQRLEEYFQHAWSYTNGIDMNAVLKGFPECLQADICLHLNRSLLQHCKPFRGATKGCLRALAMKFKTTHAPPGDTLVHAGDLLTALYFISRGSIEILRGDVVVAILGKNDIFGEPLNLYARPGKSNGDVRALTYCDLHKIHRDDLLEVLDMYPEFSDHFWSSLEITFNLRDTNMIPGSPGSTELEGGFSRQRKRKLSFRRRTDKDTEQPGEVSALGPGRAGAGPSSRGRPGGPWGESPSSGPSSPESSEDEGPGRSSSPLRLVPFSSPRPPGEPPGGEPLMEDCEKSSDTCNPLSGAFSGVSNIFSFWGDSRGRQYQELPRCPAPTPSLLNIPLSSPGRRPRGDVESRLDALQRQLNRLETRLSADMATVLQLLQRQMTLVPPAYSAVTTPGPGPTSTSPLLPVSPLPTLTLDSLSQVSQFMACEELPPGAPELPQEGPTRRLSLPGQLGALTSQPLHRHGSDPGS
Sequence of Cytochrome P450 1A2 (Homo sapiens) (P05177 whole entry, looked up): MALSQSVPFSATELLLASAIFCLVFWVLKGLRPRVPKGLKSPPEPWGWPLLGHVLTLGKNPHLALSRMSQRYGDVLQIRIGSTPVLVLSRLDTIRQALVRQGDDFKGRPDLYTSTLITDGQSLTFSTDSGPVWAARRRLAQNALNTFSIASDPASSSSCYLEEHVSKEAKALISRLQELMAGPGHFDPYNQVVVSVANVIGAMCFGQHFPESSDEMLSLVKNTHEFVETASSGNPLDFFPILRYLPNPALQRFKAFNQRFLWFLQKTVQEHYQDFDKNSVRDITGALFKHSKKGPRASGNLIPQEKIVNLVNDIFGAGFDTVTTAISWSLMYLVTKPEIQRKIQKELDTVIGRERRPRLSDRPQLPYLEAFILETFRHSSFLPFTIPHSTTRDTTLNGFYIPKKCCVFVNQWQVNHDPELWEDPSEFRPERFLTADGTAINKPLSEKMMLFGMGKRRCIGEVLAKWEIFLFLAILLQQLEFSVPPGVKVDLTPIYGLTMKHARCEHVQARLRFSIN
Sequence of Cytochrome P450 2C19 (Homo sapiens) (P33261 whole entry, looked up): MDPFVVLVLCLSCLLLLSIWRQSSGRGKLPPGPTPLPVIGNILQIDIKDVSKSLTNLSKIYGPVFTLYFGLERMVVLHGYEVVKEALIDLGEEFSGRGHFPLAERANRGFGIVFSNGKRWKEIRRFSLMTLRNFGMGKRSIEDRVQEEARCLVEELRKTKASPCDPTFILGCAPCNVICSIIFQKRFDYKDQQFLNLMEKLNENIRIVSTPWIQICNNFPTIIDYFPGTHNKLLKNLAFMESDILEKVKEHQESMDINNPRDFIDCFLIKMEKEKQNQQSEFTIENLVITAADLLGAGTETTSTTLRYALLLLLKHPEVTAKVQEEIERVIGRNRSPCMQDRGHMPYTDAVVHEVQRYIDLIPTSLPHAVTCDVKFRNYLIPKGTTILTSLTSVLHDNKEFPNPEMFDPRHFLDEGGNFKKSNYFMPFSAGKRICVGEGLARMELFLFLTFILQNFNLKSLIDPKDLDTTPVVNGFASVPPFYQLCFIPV
Sequence of Cytochrome P450 2C9 (Homo sapiens) (P11712 whole entry, looked up): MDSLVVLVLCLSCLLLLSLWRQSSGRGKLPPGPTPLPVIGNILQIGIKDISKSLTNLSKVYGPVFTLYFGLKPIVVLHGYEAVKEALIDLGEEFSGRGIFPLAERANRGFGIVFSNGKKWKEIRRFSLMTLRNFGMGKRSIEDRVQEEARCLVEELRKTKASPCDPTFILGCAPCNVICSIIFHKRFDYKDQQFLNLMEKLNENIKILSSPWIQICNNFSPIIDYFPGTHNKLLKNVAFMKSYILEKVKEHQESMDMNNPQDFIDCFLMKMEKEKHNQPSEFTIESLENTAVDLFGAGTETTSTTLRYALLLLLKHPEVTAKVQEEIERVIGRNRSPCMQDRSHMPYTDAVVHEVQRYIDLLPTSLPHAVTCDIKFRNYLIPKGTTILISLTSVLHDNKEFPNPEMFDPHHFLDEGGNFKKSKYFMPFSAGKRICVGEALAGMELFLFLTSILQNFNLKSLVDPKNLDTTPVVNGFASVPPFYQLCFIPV
Sequence of Cytochrome P450 3A4 (Homo sapiens) (P08684 whole entry, looked up): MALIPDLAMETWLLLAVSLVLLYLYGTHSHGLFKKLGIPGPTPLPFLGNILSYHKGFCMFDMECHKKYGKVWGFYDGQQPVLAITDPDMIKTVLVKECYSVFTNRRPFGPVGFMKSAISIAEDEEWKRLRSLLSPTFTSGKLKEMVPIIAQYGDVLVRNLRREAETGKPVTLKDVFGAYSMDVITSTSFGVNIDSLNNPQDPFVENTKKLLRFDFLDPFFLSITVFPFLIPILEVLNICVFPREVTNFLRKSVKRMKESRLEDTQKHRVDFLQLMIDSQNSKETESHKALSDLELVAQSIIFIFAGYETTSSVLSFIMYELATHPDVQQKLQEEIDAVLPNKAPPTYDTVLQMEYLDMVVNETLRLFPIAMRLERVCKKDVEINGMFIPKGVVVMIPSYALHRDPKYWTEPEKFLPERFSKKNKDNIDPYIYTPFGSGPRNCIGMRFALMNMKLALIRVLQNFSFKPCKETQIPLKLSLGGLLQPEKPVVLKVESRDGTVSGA

## O=P(O)(O)CP(=O)(O)O
[1]
  max activation: -0.378%
[2]
  Potency: inactive
[3]
  Potency: inactive

## CC1(C)CCC(NC(=O)[C@@H](N)CCC(=O)O)CC1
[1]
  max activation: -2.85%
[2]
  Potency: inactive
[3]
  Potency: inactive

## C[C@@H]1O[C@@H](OC[C@H]2O[C@@H](Oc3c(-c4ccc(OCCO)c(OCCO)c4)oc4cc(OCCO)cc(O)c4c3=O)[C@H](O)[C@@H](O)[C@@H]2O)[C@H](O)[C@H](O)[C@H]1O
[1]
  max activation: -1.87%
[2]
  Potency: inactive
[3]
  Potency: inactive

## N[C@@H](Cc1cnc[nH]1)C(=O)O
[1]
  max activation: -4.66%
[2]
  Potency: inactive
[3]
  Potency: inactive

## CCCCC[C@H](O)/C=C/[C@@H]1[C@@H](C/C=C\CCCC(=O)O)[C@@H](O)C[C@H]1O
[1]
  max activation: -3.99% and -0.657%
[2]
  Potency: inactive
[3]
  Potency: inactive

## NC(N)=NCc1cccc(I)c1
[1]
  max activation: -16.9%
[2]
  Potency: inactive
[3]
  Potency: inactive

## C[S+](C)CCC(N)C(=O)O (stereo not given)
[1]
  max activation: -3.19%
[2]
  Potency: inactive
[3]
  Potency: inactive

## FC(F)(F)COCC(F)(F)F
[1]
  max activation: -3.1%
[2]
  Potency: inactive
[3]
  Potency: inactive

## CCOC(=O)[C@H](CCc1ccccc1)N[C@@H](C)C(=O)N1[C@H](C(=O)O)C[C@H]2CCCC[C@@H]21
[1]
  max activation: -1.14%
[2]
  Potency: inactive
[3]
  Potency: inactive

## CC(C)NCC1CCc2cc(CO)c([N+](=O)[O-])cc2N1 (stereo not given)
[1]
  max activation: -0.344%
[2]
  Potency: inactive
[3]
  Potency: inactive

## CN1CCN(CCCN2c3ccccc3Sc3ccc(C(F)(F)F)cc32)CC1
[1]
  max activation: -11.2%
[4]
  Potency: 2.68 µM (active)

## CC/C=C\C/C=C\C/C=C\CCCCCCCC(=O)OC
[5]
  Potency: 56.4 µM (active)
[6]
  Potency: 28.3 µM (active)
[7]
  Potency: 63.3 µM (active)
[4]
  Potency: inactive
[8]
  Potency: 20 µM (active)

## CCOc1ccc(NC(=S)Nc2ccc(OCC)cc2)cc1
[1]
  max activation: -1.61%
[2]
  Potency: inactive
[3]
  Potency: inactive

## CC(=O)Oc1cc(C(F)(F)F)ccc1C(=O)O
[1]
  max activation: 2.94%
[2]
  Potency: inactive
[3]
  Potency: inactive

## CCOC(=O)Cc1ccc(-c2ccccc2)cc1
[1]
  max activation: -3.15%
[2]
  Potency: inactive
[3]
  Potency: inactive

## CC1(C)C[C@@H]1C(=O)N/C(=C\CCCCSC[C@H](N)C(=O)O)C(=O)O
[1]
  max activation: -4.56% and -1.17%
[2]
  Potency: inactive
[3]
  Potency: inactive

## C[C@H](O)CN(C)C
[1]
  max activation: -2.23%
[2]
  Potency: inactive
[3]
  Potency: inactive

## O=C(O)/C=C/C(O)c1ccc(Cl)cc1 (stereo not given)
[1]
  max activation: -1.46%
[2]
  Potency: inactive
[3]
  Potency: inactive

## CN1C(C(=O)Nc2ccccn2)C(=O)c2sc(Cl)cc2S1(=O)=O (stereo not given)
[1]
  max activation: -4.75%
[2]
  Potency: inactive
[3]
  Potency: inactive

## O=C1CCC(c2ccccc2)(C2CCN(Cc3ccccc3)CC2)C(=O)N1 (stereo not given)
[1]
  max activation: 4.99%
[2]
  Potency: 14.1 µM (active)
[3]
  Potency: 5.62 µM (active)

## CC(C)C[C@@H](NC(=O)[C@@H](O)[C@H](N)Cc1ccccc1)C(=O)O
[1]
  max activation: -7.87%
[2]
  Potency: inactive
[3]
  Potency: inactive

## CCC(=O)OC(OP(=O)(CCCCc1ccccc1)CC(=O)N1C[C@H](C2CCCCC2)C[C@H]1C(=O)O)C(C)C (stereo not given in full)
[1]
  max activation: -3.49%
[2]
  Potency: inactive
[3]
  Potency: inactive

## CCC(O)c1ccccc1 (stereo not given)
[1]
  max activation: -2.74%
[2]
  Potency: inactive
[3]
  Potency: inactive

## CO/N=C(\C(=O)N[C@@H]1C(=O)N2C(C(=O)O)=C(CSc3cnns3)CS[C@H]12)c1csc(N)n1
[1]
  max activation: -0.96%
[2]
  Potency: inactive
[3]
  Potency: inactive

## CCCCCCCCCC(=O)NO
[1]
  max activation: -0.53%
[2]
  Potency: inactive
[3]
  Potency: inactive

## CN[C@@H]1[C@@H](O[C@H]2O[C@H](CO)[C@@H](N)[C@H](O)[C@H]2O)O[C@H]2C[C@@H](N)[C@@H](O[C@H]3[C@H](O)[C@@H](O)[C@H](N)C[C@@H]3N)O[C@@H]2[C@@H]1O
[1]
  max activation: -0.875%
[2]
  Potency: inactive
[3]
  Potency: inactive

## c1ccc2c(c1)OCC(CN1CCCCC1)O2 (stereo not given)
[1]
  max activation: -3.94%
[2]
  Potency: inactive
[3]
  Potency: inactive

## C=CC1=C(C(=O)O)N2C(=O)[C@@H](NC(=O)/C(=N\O)c3csc(N)n3)[C@H]2SC1 (stereo in doubt)
[1]
  max activation: -3.55%
[2]
  Potency: inactive
[3]
  Potency: inactive

## C[C@@H]1O[C@@H]1P(=O)(O)O
[1]
  max activation: -1.9%
[2]
  Potency: inactive
[3]
  Potency: inactive

## CC[C@H](C)C(=O)O[C@H]1CCC=C2C=C[C@H](C)[C@H](CC[C@@H]3C[C@@H](O)CC(=O)O3)[C@H]21
[2]
  Potency: inactive
[3]
  Potency: inactive
